About 83,000 compounds went through this panel and 20% of them were active in at least one assay; those are over-represented in the sample as a whole.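 Plates (96-well) were seeded with cells, treated with compound at one concentration, and incubated for 48 hours before percent growth was determined.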 A number with no mark means an inactive call. Activity calls are given as the source filed them. Rule for the calls: active = growth percent below 10; inactive = the rest.

The results in this text go back to PubChem BioAssay (NCI).

Some test systems named below: SR leukemia; RPMI-8226 leukemia; OVCAR-8 ovarian; OVCAR-5 ovarian; OVCAR-4 ovarian; SK-OV-3 ovarian; IGROV1 ovarian; OVCAR-3 ovarian; HS 578T breast; NCI/ADR-RES ovarian; T-47D breast; BT-549 breast; MDA-MB-435 melanoma; SW-620 colon; MCF7 breast; HCT-116 colon; HCC-2998 colon; KM12 colon.
Holding throughout (assay): NCI-60 one-dose screen, 48 h (100 = growth as untreated, 0 = no growth, -100 = all killed)
Conditions in all cases: 10 µM unless noted

On to `COc1cccc(-c2nc3sccn3c2-c2ccnc(NCCN3CCCNS3(=O)=O)n2)c1`, for which the growth in the experiment with SR leukemia is 59.5%; with RPMI-8226 leukemia it was 102%; with OVCAR-8 ovarian it was 83.8%; in the experiment on OVCAR-5 ovarian, 112%; with OVCAR-4 ovarian, 81.5%; with SK-OV-3 ovarian, 54.8%. The growth is 75% with IGROV1 ovarian; 102% with OVCAR-3 ovarian; 105% with HS 578T breast; 105% in the experiment with NCI/ADR-RES ovarian; 95.3% in the experiment with T-47D breast; 113% in the experiment with BT-549 breast. Besides, the growth in the experiment on MDA-MB-435 melanoma is 54.1%; in the experiment with SW-620 colon, 127%; in the experiment on MCF7 breast it was 100%; with HCT-116 colon, 74.6%; in the experiment on HCC-2998 colon it was 118%; with KM12 colon, 103%.
Turning to `CC(=O)NC1C(O[C@H]2C[C@H]3[C@@H]4CC=C5C[C@@H](O)CC[C@]5(C)[C@H]4CC[C@]3(C)[C@H]2[C@H](C)C(=O)CCC(C)C)OCC(O)C1O` (some centres not stated), the growth with SR leukemia is 18.7%; in the experiment on RPMI-8226 leukemia, -9.81% (active); in the experiment on OVCAR-8 ovarian, 66.3%; with OVCAR-5 ovarian it was 74.2%; with OVCAR-4 ovarian it was 87.8%; in the experiment on SK-OV-3 ovarian, 37.9%. Also, the growth with IGROV1 ovarian was 72%; in the experiment on OVCAR-3 ovarian, 72%; in the experiment on HS 578T breast, 5.84% (active); in the experiment on NCI/ADR-RES ovarian it was 88.8%; in the experiment with T-47D breast it was 45.4%; with BT-549 breast, 31.3%. The growth in the experiment on MDA-MB-435 melanoma is 35.3%; in the experiment with SW-620 colon, 49.4%; in the experiment on MCF7 breast, 43.4%; with HCT-116 colon, 31.8%; in the experiment on HCC-2998 colon, 89.5%; in the experiment on KM12 colon it was 70.1%.
Regarding `CN(C)c1nc(-c2cccs2)n2nc(-c3ccc(Cl)cc3)cc2n1`, the growth in the experiment on SR leukemia is 58.7%; in the experiment on RPMI-8226 leukemia, 74.3%; in the experiment on OVCAR-8 ovarian, 11.8%; with OVCAR-5 ovarian it was 75.6%; in the experiment on OVCAR-4 ovarian, -39.5% (active); with SK-OV-3 ovarian, -54.2% (active). Besides, the growth is 11.9% in the experiment with IGROV1 ovarian; 14.8% with OVCAR-3 ovarian; -2.48% (active) with HS 578T breast; 38.3% with NCI/ADR-RES ovarian; 30.7% in the experiment with T-47D breast; 68.7% in the experiment on BT-549 breast. Moreover, the growth is 63.1% in the experiment on MDA-MB-435 melanoma; 56.8% in the experiment on SW-620 colon; 66.2% in the experiment on MCF7 breast; 6.95% (active) with HCT-116 colon; 48.9% in the experiment with HCC-2998 colon; 72.5% with KM12 colon.
Take `O=C(Nc1cccc(N=Cc2c(O)ccc3ccccc23)c1)c1ccccc1`: the growth with SR leukemia is 101%; in the experiment with RPMI-8226 leukemia it was 94.6%; with OVCAR-8 ovarian, 93%; in the experiment on OVCAR-5 ovarian, 108%; with OVCAR-4 ovarian, 88.1%; in the experiment with SK-OV-3 ovarian, 90.4%. Further, the growth in the experiment with IGROV1 ovarian was 101%; in the experiment with OVCAR-3 ovarian, 103%; in the experiment on HS 578T breast, 97.4%; with NCI/ADR-RES ovarian, 103%; with T-47D breast, 85.2%; in the experiment with BT-549 breast it was 85.3%. Also, the growth in the experiment with MDA-MB-435 melanoma was 101%; with SW-620 colon it was 98.6%; in the experiment on MCF7 breast it was 86.3%; in the experiment with HCT-116 colon, 93.9%; with HCC-2998 colon, 102%; in the experiment with KM12 colon it was 95.6%.
For `O=S1(=O)NCCN1CCNc1nccc(-c2c(-c3cccc(O)c3)nc3sccn23)n1`, the growth is 62.2% in the experiment with SR leukemia; 102% with RPMI-8226 leukemia; 103% with OVCAR-8 ovarian; 91.9% in the experiment on OVCAR-5 ovarian; 131% in the experiment with OVCAR-4 ovarian; 97.4% with SK-OV-3 ovarian. Further, the growth in the experiment with IGROV1 ovarian was 105%; with OVCAR-3 ovarian, 108%; with HS 578T breast, 95.9%; in the experiment on NCI/ADR-RES ovarian it was 107%; in the experiment on T-47D breast it was 106%; in the experiment on BT-549 breast, 135%. Also, the growth in the experiment on MDA-MB-435 melanoma is 34.7%; with SW-620 colon it was 127%; in the experiment on MCF7 breast, 103%; in the experiment with HCT-116 colon it was 97.8%; in the experiment on HCC-2998 colon, 113%; with KM12 colon it was 108%.
Take `CC(C)[C@@]12C[C@@H](OC(=O)C3CO3)[C@@](C)(O1)[C@@H]1CC[C@@H](C)[C@H]1[C@@H]2OC(=O)/C=C/c1ccccc1` (some centres not stated): the growth in the experiment on SR leukemia was 74.6%; in the experiment with RPMI-8226 leukemia, 89.1%; in the experiment on OVCAR-8 ovarian it was 22.4%; with OVCAR-5 ovarian, 100%; in the experiment with OVCAR-4 ovarian, 111%; in the experiment with SK-OV-3 ovarian, 76.9%. Also, the growth with IGROV1 ovarian is 74.6%; in the experiment on OVCAR-3 ovarian, 90.4%; in the experiment on HS 578T breast it was -21.2% (active); with NCI/ADR-RES ovarian it was 59.4%; with T-47D breast, 58.8%; with BT-549 breast, 77.1%. Also, the growth in the experiment on MDA-MB-435 melanoma is 109%; with SW-620 colon it was 98.3%; with MCF7 breast, 85.7%; with HCT-116 colon it was 85.9%; in the experiment with HCC-2998 colon, 95%; in the experiment on KM12 colon it was 99.7%.
With `COc1ccc(-c2nc(SCCC(C)C)nc(Nc3ccc(C(=O)O)cc3)c2C#N)cc1`, the growth was 77.3% with SR leukemia; 62.9% in the experiment on RPMI-8226 leukemia; 93.9% with OVCAR-8 ovarian; 105% with OVCAR-5 ovarian; 89.2% in the experiment with OVCAR-4 ovarian; 109% in the experiment with SK-OV-3 ovarian. For the same compound, the growth was 110% with IGROV1 ovarian; 97.5% in the experiment on OVCAR-3 ovarian; 94.2% in the experiment on HS 578T breast; 102% with NCI/ADR-RES ovarian; 71.7% with T-47D breast; 82.6% in the experiment on BT-549 breast. For the same compound, the growth in the experiment with MDA-MB-435 melanoma was 99.3%; in the experiment on SW-620 colon it was 101%; with MCF7 breast, 80.5%; in the experiment on HCT-116 colon, 84.4%; in the experiment on HCC-2998 colon, 104%; in the experiment with KM12 colon it was 86.3%.
As to `COc1ccc(-c2cc(C(=O)Nc3ccc(C)cc3)nc3[nH]c(=O)sc23)cc1`, the growth is 76.8% with SR leukemia; 47.2% in the experiment with RPMI-8226 leukemia; 77.1% in the experiment on OVCAR-8 ovarian; 100% with OVCAR-5 ovarian; 71.7% in the experiment on OVCAR-4 ovarian; 68.4% in the experiment on SK-OV-3 ovarian. The growth with IGROV1 ovarian was 70.3%; in the experiment with OVCAR-3 ovarian, 80.1%; with HS 578T breast, 74.1%; in the experiment with NCI/ADR-RES ovarian it was 78.3%; in the experiment on T-47D breast, 58.7%; in the experiment with BT-549 breast it was 75.9%. Moreover, the growth is 65.5% in the experiment with MDA-MB-435 melanoma; 77.2% in the experiment on SW-620 colon; 71.6% in the experiment on MCF7 breast; 66.2% in the experiment on HCT-116 colon; 76.7% with HCC-2998 colon; 67.4% in the experiment with KM12 colon.
`O=c1nc(-c2ccccc2)c2cc(-c3ccc(N4CCOCC4)cc3)ccc2[nH]1`: the growth with SR leukemia was 71.2%; with RPMI-8226 leukemia, 51.3%; in the experiment with OVCAR-8 ovarian, 82%; with OVCAR-5 ovarian, 99.5%; with OVCAR-4 ovarian, 91%; in the experiment on SK-OV-3 ovarian it was 77.1%. Further, the growth in the experiment with IGROV1 ovarian was 81.6%; in the experiment on OVCAR-3 ovarian, 97.1%; in the experiment with HS 578T breast it was 84%; with NCI/ADR-RES ovarian, 95.3%; in the experiment on T-47D breast it was 52.4%; with BT-549 breast, 88%. The growth in the experiment with MDA-MB-435 melanoma is 76.6%; with SW-620 colon it was 86.8%; in the experiment with MCF7 breast, 71.2%; in the experiment with HCT-116 colon, 74.3%; in the experiment on HCC-2998 colon, 98%; in the experiment on KM12 colon it was 85.7%.
